Our source for the binding signal values is publication PMC7819943, “Rice protein-binding microarrays: a tool to detect cis-acting elements near promoter regions in rice”.

Over roughly 68,000 sequences, “fluorescence intensity (a.u.)” has its median near 9,100; the highest 2% begin near 16,000. Only a selection was taken, and the highest values are over-represented in it overall.

Chain of OsWRKY34 (Q0JBA9 entry or part of it): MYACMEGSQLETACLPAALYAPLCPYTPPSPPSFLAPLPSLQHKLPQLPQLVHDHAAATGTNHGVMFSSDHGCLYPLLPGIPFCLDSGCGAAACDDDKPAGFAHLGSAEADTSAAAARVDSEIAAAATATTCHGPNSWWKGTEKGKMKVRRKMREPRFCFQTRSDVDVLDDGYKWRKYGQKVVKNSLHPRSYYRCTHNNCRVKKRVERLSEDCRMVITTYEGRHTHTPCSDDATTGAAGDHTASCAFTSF

The target in the test is OsWRKY34 (Oryza sativa, UniProt Q0JBA9 1-250). Kind of test: protein-binding microarray (RPBM); PBS, 2% BSA, 51.3 ng/ul salmon testes DNA, 50 uM zinc acetate, 200 nM TF, 25 C, 1 h; high values mean tight binding. To be noted: protein: recombinant; tags: N-terminal polyhistidine and DsRed monomer fusion (pET32a); label: CyDye5-dUTP incorporated in the synthesized complementary strand; 3' TTTTT single-stranded linker to array surface; dsDNA, one strand shown. In a few lines:
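Transcription factors were made in E. coli BL21-CodonPlus as N-terminal fusions to a polyhistidine tag and DsRed, then purified on Ni–NTA. After primer extension with Cy5-dUTP and blocking with 2% BSA, a custom Agilent array was exposed for 1 h at 25 °C to 200 nM protein in PBS, 2% BSA, salmon testes DNA and 50 µM zinc acetate. Washed arrays were scanned on an Axon 4000B, and the binding signal is per-feature fluorescence intensity in arbitrary units.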
As for “GGCCGAGCAGGTCTCCCGCGCCTTCGACATCCCTCTGCCACGGAGTCACCTAGTGCAG”, the binding signal was 8600 fluorescence intensity (a.u.). In the case of “GCTCCGTGGCACTATTTTTTTTTTACCGCGAATCCTCCAACGGAGTCACCTAGTGCAG” it was 9550 fluorescence intensity (a.u.). In the case of “CTCGTACTAGGGTGTCATGCTGTTGGTTCCGGTGAATCTTCGGAGTCACCTAGTGCAG” it was 8270 fluorescence intensity (a.u.); in that of “GTGTTTTTTCTTCATTTGTCCCGTAATAAATTTATTTTTTCGGAGTCACCTAGTGCAG”, 12500 fluorescence intensity (a.u.).

In the case of “CGGGGTTCTTGTGTTTATTGTTAAGATCCGGTTTGCTGAACGGAGTCACCTAGTGCAG”, the binding signal is 21900 fluorescence intensity (a.u.). In the case of “CCACTCTCCGGCGCACCTATTTTCCATTTATATATATATGCGGAGTCACCTAGTGCAG” it was 9670 fluorescence intensity (a.u.); in that of “GCGTTTTTGTCTCTCTGCTCTCTGCTGCTGCTGCTGGGTCCGGAGTCACCTAGTGCAG”, 11300 fluorescence intensity (a.u.); in that of “TGTGGAGTTTGAGGATTGCACAATAATCTCAGGGGCGGGCCGGAGTCACCTAGTGCAG”, 8590 fluorescence intensity (a.u.). For the sequence “AGTGTCTGACACTACTTAAGAAACCATAGCAGTGCTAAAGCGGAGTCACCTAGTGCAG”, the binding signal is 31200 fluorescence intensity (a.u.). As to “ATTTTTTTTGTCAAACTGCCACGAAAGCGTCACGTTAATACGGAGTCACCTAGTGCAG”, the binding signal is 8240 fluorescence intensity (a.u.).

Take “CCTGATCGCCTCCTCCGCCACCGCCGTGTTCGATTCGTCTCGGAGTCACCTAGTGCAG”: the binding signal was 9670 fluorescence intensity (a.u.). The figure for “CATTATCGTCGTCGTCGTCGTCGTAGTCATGTCGTGGGGCCGGAGTCACCTAGTGCAG” is 8180 fluorescence intensity (a.u.); for “AATATTTCCCTTTCCAATGTTCAGTCAGCCCATCAGACCGCGGAGTCACCTAGTGCAG” it is 8110 fluorescence intensity (a.u.).

As to “ATTTTTGTCTTGAGTTAACACCGTCACGTTGCCTTCACGGCGGAGTCACCTAGTGCAG”, the binding signal is 9960 fluorescence intensity (a.u.). As to “GAGGATTGATTTGTTTTTTTTTTTTGGGGTTTTCTCTTCTCGGAGTCACCTAGTGCAG”, the binding signal was 16300 fluorescence intensity (a.u.). “ATCAATCTATTAGAATACTTATTACTGTATCTACTTATGTCGGAGTCACCTAGTGCAG”: the binding signal was 8690 fluorescence intensity (a.u.).

Consider “GTAGTAGGGGAGGAGTGTATCTAGTAGTATAGGGAGGGAGCGGAGTCACCTAGTGCAG”, for which the binding signal is 13000 fluorescence intensity (a.u.). Regarding “CCTCGACCTCTCGCTACTCCAGGCGCCGCCCCATCAGATGCGGAGTCACCTAGTGCAG”, the binding signal was 8200 fluorescence intensity (a.u.). For “GGTTCTTTGTTTCCGTTTGCTTTACCATTTTTGTTCCTTTCGGAGTCACCTAGTGCAG”, the binding signal was 10000 fluorescence intensity (a.u.). As to “CGCACCACCACCACCATTTCCACGCCCCTCTCTCCATTCCCGGAGTCACCTAGTGCAG”, the binding signal is 8680 fluorescence intensity (a.u.). The figure for “GATCAGAGATGAGGGCGGGCGGGTTGACTGGGAGAGTAGACGGAGTCACCTAGTGCAG” is 20500 fluorescence intensity (a.u.). The figure for “GTATTCCTACTTGAACTCTTCTTTTACTTTATTTTTCTAACGGAGTCACCTAGTGCAG” is 10600 fluorescence intensity (a.u.). In the case of “ACAGCGACCTTTTGCTGCAAAGCTTTGTTGGGTTTGGGCTCGGAGTCACCTAGTGCAG” it was 8470 fluorescence intensity (a.u.); in that of “CCTGTAATACTTTTGTTAATTCGATCCTACTACATCTTTACGGAGTCACCTAGTGCAG”, 10400 fluorescence intensity (a.u.). In the case of “CACCGCCGAACGCACGATTTCTTCCCGACGCTGTCACTTGCGGAGTCACCTAGTGCAG”, the binding signal is 8190 fluorescence intensity (a.u.). As to “TGTATCTCAAATTCTTTCAGTTGGTTTTGTGCTCTTTTTACGGAGTCACCTAGTGCAG”, the binding signal is 8920 fluorescence intensity (a.u.). As for “CAACCTCTCCGGGGCGGGGCTGGCCGGCGAGCTGGCGGCGCGGAGTCACCTAGTGCAG”, the binding signal was 9150 fluorescence intensity (a.u.). “ACTGAGTATTATTATATCCTAACTAAGTTATCGTACATTCCGGAGTCACCTAGTGCAG”: the binding signal is 8060 fluorescence intensity (a.u.).

In the case of “GAGTACTCGTCCGGGGTTTTTAACTTTTTGCCACTTTTAACGGAGTCACCTAGTGCAG”, the binding signal is 9100 fluorescence intensity (a.u.). In the case of “GAGAAGAGGAGAGAGAGTGAGAGTGGGCGACAATTTTATCCGGAGTCACCTAGTGCAG”, the binding signal is 64200 fluorescence intensity (a.u.). In the case of “CTTTTTAATCAACGTTTGACCATTCGTCTTATTCAATTTTCGGAGTCACCTAGTGCAG” it was 10900 fluorescence intensity (a.u.); in that of “CTGCGCTCTCCATTGTTTTGTGTTGTGTTTGTTTGCAGTCCGGAGTCACCTAGTGCAG”, 17700 fluorescence intensity (a.u.); in that of “CAAGATGGGTCGGGTTGGGTGGGGTTACTCGCACTAGCACCGGAGTCACCTAGTGCAG”, 22300 fluorescence intensity (a.u.).

In the case of “TCATGGGAGCAATTGCGCGATGTTTTTGTTCTTAACTTTCCGGAGTCACCTAGTGCAG”, the binding signal was 8050 fluorescence intensity (a.u.). In the case of “TTATACTTTCTCTTTTTTTCACGTGTATATTTTCTAAACCCGGAGTCACCTAGTGCAG” it was 9610 fluorescence intensity (a.u.); in that of “TAATGGAAGTGGTTTACGTCGCTTCTGTCAATAAACACACCGGAGTCACCTAGTGCAG”, 48400 fluorescence intensity (a.u.); in that of “ACACACACTTTACAGGTTTACAGCCCAACTTATCCGTGCACGGAGTCACCTAGTGCAG”, 9890 fluorescence intensity (a.u.). The figure for “GACCTGAAGTTCTCGTTGTGTTGGCCTGCGTTTTTATCTGCGGAGTCACCTAGTGCAG” is 16800 fluorescence intensity (a.u.); for “CACCATCCATGCATATGCATCTTGTAGTTATTGCTTGCTCCGGAGTCACCTAGTGCAG” it is 9580 fluorescence intensity (a.u.). For “TTTATTAGTTTGTGTCCTGGTTTTCTTTTTCAGTTAGATTCGGAGTCACCTAGTGCAG”, the binding signal was 8430 fluorescence intensity (a.u.). “GTTACTGCACATTGACCATCGCGTTACTGCACCGTTCTGCCGGAGTCACCTAGTGCAG”: the binding signal was 8940 fluorescence intensity (a.u.). The figure for “TCATTGTTCTCACTTCCTCGTCTTGAGCACTTGAGTCTCTCGGAGTCACCTAGTGCAG” is 8420 fluorescence intensity (a.u.).
